PubChem BioAssay
For part of these data: Measured potencies and affinities stand elsewhere. Activity calls are given as the source filed them.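 How the source made its calls, unless noted: active means calcium signal ratio cut to more than 3 SD under the fully stimulated control mean yet still positive, in both repeats and the primary screen; inactive means the rest.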

Columns and labels:
[1] = test system: TRPC4 beta (transient receptor potential cation channel C4), mouse; test: activators of mouse TRPC4 channel, confirmation, cell-based, Fluo4 calcium, HEK293 TRPC4beta/mu-opioid, duplicates, 10 µM (AID 2426;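 active means fluorescence ratio normalized to control raised more than 50% in primary screen plus both repeat runs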;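 further: percent rise of integrated ratio over buffer wells lacking compound which define 0%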); details: Fluo4 calcium fluorescence, at 10 µM; hits give high values
[2] = test system: transient receptor potential cation channel C4 beta (TRPC4), mouse; test: activators of mouse TRPC4 channel, confirmation, cell-based, second round, Fluo4, HEK293 TRPC4beta/mu-opioid, 1 µM (AID 2461;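 active means primary screen active and over 50% activation in each of two duplicate runs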;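 on activation: 0% = wells without test compound as baseline of integrated fluorescence ratio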); details: Fluo4 calcium fluorescence, at 1 µM; hits give high values
[3] = test system: TRPC4 (transient receptor potential cation channel C4 beta), mouse; test: positive allosteric modulators of mouse TRPC4, confirmation, cell-based, second round, Fluo-4, HEK293 TRPC4beta/mu-opioid, 1 µM (AID 2554;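 active means primary screen hit whose fluorescence ratio, in both repeats, exceeds the weak agonist control mean by 3 SD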); details: DAMGO EC20, Fluo-4 calcium flux, at 1 µM; hits give high values
[4] = test system: TRPC4 beta (transient receptor potential cation channel C4), mouse; test: positive allosteric modulators of mouse TRPC4, confirmation, cell-based, Fluo-4, HEK293 TRPC4beta/mu-opioid (AID 2555;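 active means primary screen hit whose calcium fluorescence ratio, in both repeats, exceeds the weak agonist control mean by 3 SD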); details: DAMGO EC20, Fluo-4 calcium flux, at 10 µM; hits give high values
[5] = target: Short transient receptor potential channel 4 (Mus musculus) (UniProt Q9QUQ5); test: inhibitors of mouse TRPC4 channel, confirmation, cell-based, Fluo4, HEK293 TRPC4beta/mu-opioid (AID 2636;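 active means calcium signal cut by more than 3 SD below the full-agonist control yet still positive, in both repeats and the earlier primary screen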); details: DAMGO, Fluo4 calcium flux, at 10 µM; hits give high values
Sequence of Short transient receptor potential channel 4 (Mus musculus) (Q9QUQ5 whole entry, looked up): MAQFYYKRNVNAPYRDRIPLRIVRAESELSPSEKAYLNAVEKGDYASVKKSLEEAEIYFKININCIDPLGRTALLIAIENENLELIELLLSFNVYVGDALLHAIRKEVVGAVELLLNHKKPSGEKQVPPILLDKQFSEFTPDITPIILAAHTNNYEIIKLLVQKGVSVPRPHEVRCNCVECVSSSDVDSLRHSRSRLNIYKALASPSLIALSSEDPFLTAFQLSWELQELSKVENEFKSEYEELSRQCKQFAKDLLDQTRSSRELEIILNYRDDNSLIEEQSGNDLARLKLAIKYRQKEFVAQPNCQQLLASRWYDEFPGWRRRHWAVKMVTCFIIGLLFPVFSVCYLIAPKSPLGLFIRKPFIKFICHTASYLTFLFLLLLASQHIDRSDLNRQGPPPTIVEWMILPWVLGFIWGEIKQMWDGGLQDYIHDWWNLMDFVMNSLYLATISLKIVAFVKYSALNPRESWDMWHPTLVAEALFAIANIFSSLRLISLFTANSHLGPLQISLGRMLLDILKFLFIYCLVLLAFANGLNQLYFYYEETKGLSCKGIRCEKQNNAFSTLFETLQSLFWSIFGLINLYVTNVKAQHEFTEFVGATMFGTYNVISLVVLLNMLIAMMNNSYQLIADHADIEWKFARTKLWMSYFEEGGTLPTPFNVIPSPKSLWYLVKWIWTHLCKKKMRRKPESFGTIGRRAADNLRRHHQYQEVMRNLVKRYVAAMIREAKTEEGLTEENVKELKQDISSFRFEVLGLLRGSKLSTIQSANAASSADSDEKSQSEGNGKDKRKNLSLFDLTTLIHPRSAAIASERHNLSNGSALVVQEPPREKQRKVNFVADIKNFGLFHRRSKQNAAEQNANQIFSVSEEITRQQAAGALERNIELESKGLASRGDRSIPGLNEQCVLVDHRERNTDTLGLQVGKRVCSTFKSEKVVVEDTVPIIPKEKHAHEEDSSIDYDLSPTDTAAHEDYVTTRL

[6] = target: Short transient receptor potential channel 4 (Mus musculus) (UniProt Q9QUQ5); test: inhibitors of mouse TRPC4 channel, confirmation, cell-based, second round, Fluo4, HEK293 TRPC4beta/mu-opioid, 1 µM (AID 2637); details: Fluo4 calcium flux, DAMGO, at 1 µM; hits give high values
[7] = target: Short transient receptor potential channel 4 (Mus musculus) (UniProt Q9QUQ5); test: TRPC4 positive allosteric modulators, dose response, cell-based, HEK293 TRPC4/mu-opioid, Fluo-4 calcium, EC20 DAMGO (AID 434941;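 active means earlier screen potentiator hit that boosts the TRPC4 ion channel at some dose, with a dose response; inactive means no potentiation, no dose response, or not a prior hit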;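 further: calcium entry triggered by an EC20 dose of DAMGO at the co-expressed mu-opioid receptor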)
[8] = target: Short transient receptor potential channel 4 (Mus musculus) (UniProt Q9QUQ5); test: mouse TRPC4 channel inhibitors, dose response, cell-based, HEK293 TRPC4/mu-opioid, Fluo-4 calcium (AID 434942;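 active means primary screen inhibitor hit that blocks the TRPC4 channel at some tested dose, yielding a dose curve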)
[9] = target: Short transient receptor potential channel 6 (Mus musculus) (UniProt Q61143); test: inhibition of mouse TRPC6 channel, confirmation, selectivity assay for TRPC4 inhibitor project, cell-based, HEK293, membrane potential dye, duplicate (AID 434948;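 active means active in primary screen and both duplicates, each dropping signal beyond three positive-control SD with fluorescence still positive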); details: HEK293 TRPC6, membrane potential dye fluorescence, at 10 µM, stimulated with maximal-effect acetylcholine; hits give high values
Sequence of Short transient receptor potential channel 6 (Mus musculus) (Q61143 whole entry, looked up): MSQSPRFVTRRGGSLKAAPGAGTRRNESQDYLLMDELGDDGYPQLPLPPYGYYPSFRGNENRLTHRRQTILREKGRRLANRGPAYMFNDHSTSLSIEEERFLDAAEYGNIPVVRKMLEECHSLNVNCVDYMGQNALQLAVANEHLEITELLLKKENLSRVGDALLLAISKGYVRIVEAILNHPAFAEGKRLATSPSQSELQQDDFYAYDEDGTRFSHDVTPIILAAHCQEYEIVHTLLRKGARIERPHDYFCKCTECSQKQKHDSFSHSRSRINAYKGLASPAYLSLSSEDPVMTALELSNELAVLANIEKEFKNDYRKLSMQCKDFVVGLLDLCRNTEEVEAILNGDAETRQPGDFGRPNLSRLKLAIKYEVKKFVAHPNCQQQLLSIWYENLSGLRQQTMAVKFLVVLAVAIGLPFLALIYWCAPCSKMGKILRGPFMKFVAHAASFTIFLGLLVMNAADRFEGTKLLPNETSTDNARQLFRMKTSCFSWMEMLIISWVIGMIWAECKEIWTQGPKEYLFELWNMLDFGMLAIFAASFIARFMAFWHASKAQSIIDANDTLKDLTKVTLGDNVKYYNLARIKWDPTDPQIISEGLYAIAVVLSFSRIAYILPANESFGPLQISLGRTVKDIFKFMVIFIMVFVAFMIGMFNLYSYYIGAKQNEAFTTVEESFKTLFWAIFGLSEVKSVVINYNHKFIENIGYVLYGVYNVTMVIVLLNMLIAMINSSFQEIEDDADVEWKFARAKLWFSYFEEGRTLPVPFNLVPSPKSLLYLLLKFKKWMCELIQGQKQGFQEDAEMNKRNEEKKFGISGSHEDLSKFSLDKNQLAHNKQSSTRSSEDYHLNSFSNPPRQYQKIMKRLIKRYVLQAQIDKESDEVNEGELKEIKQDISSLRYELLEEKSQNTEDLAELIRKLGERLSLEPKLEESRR

[10] = target: Short transient receptor potential channel 6 (Mus musculus) (UniProt Q61143); test: activation of mouse TRPC6 channel, confirmation, selectivity assay for TRPC4 activator project, cell-based, HEK293, membrane potential dye, duplicate (AID 434950;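 active means membrane potential signal rise above negative control mean plus 3 SD in both duplicates, also active in the earlier TRPC4 screen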;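 on activation: 0% = buffer only wells and 100% = acetylcholine maximal-effect wells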); details: HEK293 TRPC6, membrane potential fluorescence, at 10 µM; hits give high values
[11] = target: Short transient receptor potential channel 6 (Mus musculus) (UniProt Q61143); test: TRPC6 potentiation by TRPC4 potentiator hits, confirmation, selectivity assay for TRPC4 potentiator project, HEK293 cells, membrane potential dye, duplicate (AID 434952;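 active means compound raising the membrane signal above positive-control mean plus 3 SD in both repeats, and a primary screen hit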); details: HEK293 TRPC6, membrane potential dye fluorescence, at 10 µM, maximal acetylcholine added after compound; hits give high values
[12] = target: Short transient receptor potential channel 4 (Mus musculus) (UniProt Q9QUQ5); test: calcium flux activators in TRPC4/5HT1a cells, counter-screen for TRPC4 activator project, cell-based, second counter screen, HEK293 TRPC4/5HT1a, Fluo-4 (AID 434977;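 active means calcium signal rise above buffer-control mean plus 5 SD in both duplicates, and also a hit in the primary screen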;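 on activation: plate controls were assay buffer for no effect and maximal serotonin response for full effect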); details: Fluo-4 calcium flux, at 10 µM; hits give high values
[13] = calcium flux inhibitors in TRPC4/5HT1a cells, confirmation, counter-screen for TRPC4 inhibitor project, cell-based, second counter screen, HEK293 TRPC4/5HT1a, Fluo-4 (AID 434978;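 active means primary screen active whose calcium signal fell more than 3 SD beyond the full-serotonin control mean in both duplicate plates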;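 further: serotonin given first at submaximal then at maximal dose after compound preincubation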); details: Fluo-4 calcium flux, at 10 µM, serotonin added to trigger calcium flux; hits give high values
[14] = test system: TRPC4 (mouse), co-expressed with 5HT1a in HEK293; test: calcium flux potentiators in TRPC4/5HT1a cells, confirmation, counter-screen for TRPC4 potentiator project, cell-based, second counter screen, HEK293 TRPC4/5HT1a, Fluo-4 (AID 434979;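 active means signal rise over 3 SD above mean of control wells given weak agonist, in both repeats and first screen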); details: Fluo-4 calcium flux, at 10 µM, serotonin added at its EC20 dose; hits give high values
[15] = calcium flux activation in mu-opioid HEK293 cells, confirmation, counter-screen for TRPC4 activator project, cell-based, HEK293 mu-opioid receptor line (AID 449723;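 active means hit in primary screen, with calcium signal over 5 SD above buffer well mean in both duplicates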;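 further: counter screen cells carry the mu-opioid receptor alone and lack TRPC4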); details: Fluo-4 calcium fluorescence, at 10 µM; hits give high values
[16] = calcium flux enhancement in mu-opioid HEK293 cells, confirmation, counter-screen for TRPC4 allosteric potentiator project, cell-based, HEK293 mu-opioid receptor line (AID 449724;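 active means calcium signal rise more than 3 SD above the low-dose agonist control mean, in both duplicate plates and the primary screen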); details: Fluo-4 calcium flux, at 10 µM, compound added before EC20 DAMGO stimulus; hits give high values

Cc1ccc(C)c(S(=O)(=O)N2CCN(C(=O)CCc3nc4ccccc4c(=O)[nH]3)CC2)c1
active: activation [1] 153% | activation [10] 39% | activation [12] 25.2%
inactive: outcome [2] | outcome [3] | outcome [4] | outcome [5] | outcome [6] | outcome [7] | outcome [8] | outcome [9] | outcome [11] | outcome [13] | outcome [14] | outcome [15] | outcome [16]

CN(C)C(CNC(=S)Nc1ccccc1)c1cccnc1 (stereo not given)
inactive: outcome [3] | outcome [4] | outcome [5] | outcome [6] | outcome [7] | outcome [8] | outcome [9] | outcome [11] | outcome [12] | outcome [13] | outcome [14] | outcome [15] | outcome [16]
active: activation [1] 76% | activation [2] 82% | activation [10] 36%

CCOC(=O)C1(CCOc2ccccc2)CCN(Cc2ccc(NC(C)=O)cc2)CC1
active: activation [1] 146% | activation [2] 68% | activation [10] 51%
inactive: outcome [3] | outcome [4] | outcome [5] | outcome [6] | outcome [7] | outcome [8] | outcome [9] | outcome [11] | outcome [12] | outcome [13] | outcome [14] | outcome [15] | outcome [16]

COc1cc(OC)cc(C(=O)NC2CCCN(Cc3ccc(Cl)cc3)C2)c1 (stereo not given)
active: activation [1] 111% | activation [10] 44.5% | activation [12] 31.6%
inactive: outcome [2] | outcome [3] | outcome [4] | outcome [5] | outcome [6] | outcome [7] | outcome [8] | outcome [9] | outcome [11] | outcome [13] | outcome [14] | outcome [15] | outcome [16]

Cc1cc(-c2nn(-c3ccccc3F)cc2CNCCc2cnc[nH]2)c(C)s1
inactive: outcome [3] | outcome [4] | outcome [5] | outcome [6] | outcome [7] | outcome [8] | outcome [9] | outcome [10] | outcome [11] | outcome [13] | outcome [14] | outcome [15] | outcome [16]
active: activation [1] 89% | activation [2] 87% | activation [12] 39.8%

CCn1cc(CN2CCCC(C(=O)Nc3ccc(-c4nc5ccccc5[nH]4)cc3)C2)c(C)n1 (stereo not given)
active: activation [1] 169% | activation [2] 116% | activation [10] 52% | activation [12] 35.7%
inactive: outcome [3] | outcome [4] | outcome [5] | outcome [6] | outcome [7] | outcome [8] | outcome [9] | outcome [11] | outcome [13] | outcome [14] | outcome [15] | outcome [16]

COc1ccc(C(CNC(=O)c2cccc(NS(=O)(=O)c3ccc(C)c(F)c3)c2)N(C)C)cc1 (stereo not given)
inactive: outcome [2] | outcome [3] | outcome [4] | outcome [5] | outcome [6] | outcome [7] | outcome [8] | outcome [9] | outcome [11] | outcome [12] | outcome [13] | outcome [14] | outcome [15] | outcome [16]
active: activation [1] 135% | activation [10] 28.5%

NC(=O)C1CCCN(CC(O)COCc2ccc(Cl)cc2)C1 (stereo not given)
active: activation [1] 140% | activation [2] 133% | activation [10] 31.5% | activation [12] 69.7%
inactive: outcome [3] | outcome [4] | outcome [5] | outcome [6] | outcome [7] | outcome [8] | outcome [9] | outcome [11] | outcome [13] | outcome [14] | outcome [15] | outcome [16]

CN(C)C(CNc1ncnc2sc3c(c12)CCCC3)c1ccco1 (stereo not given)
inactive: outcome [2] | outcome [3] | outcome [4] | outcome [5] | outcome [6] | outcome [7] | outcome [8] | outcome [9] | outcome [10] | outcome [11] | outcome [12] | outcome [13] | outcome [14] | outcome [15] | outcome [16]
active: activation [1] 110%

CCOc1ccccc1CN1CCNC(=O)C1CC(=O)N(C)CCc1ccccn1 (stereo not given)
inactive: outcome [3] | outcome [4] | outcome [5] | outcome [6] | outcome [7] | outcome [8] | outcome [9] | outcome [11] | outcome [13] | outcome [14] | outcome [15] | outcome [16]
active: activation [1] 235% | activation [2] 76% | activation [10] 27% | activation [12] 72.6%

Cc1ccc(C)c(CN2CCC(CNC(=O)CCc3nnc4ccc(N5CCCCC5)nn34)CC2)c1
active: activation [1] 157% | activation [2] 92%
inactive: outcome [3] | outcome [4] | outcome [5] | outcome [6] | outcome [7] | outcome [8] | outcome [9] | outcome [10] | outcome [11] | outcome [12] | outcome [13] | outcome [14] | outcome [15] | outcome [16]

CCCCN(CC)CCNC(=O)c1cc2c(C)nc3ccccc3c2o1
inactive: outcome [2] | outcome [3] | outcome [4] | outcome [5] | outcome [6] | outcome [7] | outcome [8] | outcome [9] | outcome [10] | outcome [11] | outcome [13] | outcome [14] | outcome [15] | outcome [16]
active: activation [1] 128% | activation [12] 42.6%

Cc1ccc(-n2cc(CNCCc3ncc(C)[nH]3)c(-c3ccc(F)cc3)n2)cc1
active: activation [1] 177% | activation [12] 14.9%
inactive: outcome [2] | outcome [3] | outcome [4] | outcome [5] | outcome [6] | outcome [7] | outcome [8] | outcome [9] | outcome [10] | outcome [11] | outcome [13] | outcome [14] | outcome [15] | outcome [16]

O=C1/C(=C\c2cc(Cl)c(O)c(Cl)c2)SC(=S)N1Cc1ccccc1
inactive: outcome [2] | outcome [3] | outcome [5] | outcome [6] | outcome [7] | outcome [8] | outcome [9] | outcome [13]
active: activation [1] 118% | potentiation [4] 43% | activation [10] 1320% | potentiation, percent of control [11] 640% | activation [12] 105% | potentiation [14] 27.4% | activation [15] 248% | activation [16] 3240%

O=C(NCCCN1CCN(CCCNC(=O)c2ccc3c(c2)OCO3)CC1)c1ccc2c(c1)OCO2
active: activation [1] 112% | activation [2] 76% | activation [12] 37.2%
inactive: outcome [3] | outcome [4] | outcome [5] | outcome [6] | outcome [7] | outcome [8] | outcome [9] | outcome [10] | outcome [11] | outcome [13] | outcome [14] | outcome [15] | outcome [16]
